Screening results from PubChem BioAssay.
Cycloheximide cs = affects cycloheximide protein synthesis inhibition readout, counter-screen. cell reporter, cycloheximide protein synthesis inhibition counterscreen. max response, %. actives 12% (n = 300,000). AID 2314; in the data active means max response mostly above about 13%, no sharp cut-off; inactive means mostly below about 14%; further: read at 38.3 µM for the half of the compounds with a filed dose; 0% is about no effect
Pf growth 48h = inhibits P. falciparum growth in the first generation, 48 h. AID 504832. Potency, µM (highest dose often 28.7 µM), for the others: at the highest dose activity change, negative = inhibition, usual class: inhibitors. actives 5.9% (n = 310,000). P. falciparum luciferase growth in erythrocytes, 48 h; further: potency means the concentration at half of the fitted maximal effect; on the % scale 0 is the no-effect control and ±100 the full control effect
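A one-generation exposure of luciferase-tagged malaria parasites in RPMI 1640/Albumax erythrocyte culture, 37 C and 5% CO2. Inhibition is inferred from decreased luminescence after adding detection reagent.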
HCMV inh = blocks human cytomegalovirus replication; activity change, negative = inhibition, % at 57.5 µM; actives 4.5% (n = 410,000); HFF cells, HCMV-luciferase reporter, 72 h; stronger effect = lower value; in the data active means activity change below about -60%; inconclusive means no clear call, values can overlap the other calls; inactive means above about -39%; further: on the % scale 0 is the no-effect control and ±100 the full control effect
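Cell-based, HFFs, 1000 cells/well, 16 h 37C; cpds in DMSO + HCMV-luc, MOI 1 PFU/cell; 72 h 37C; OneGlo luminescence after 5 min RT; norm. to buffer vs Salinomycin 10uM.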
Pf growth 96h = inhibits malaria parasite growth, 96 h. P. falciparum luciferase reporter growth, 96 h. Potency, µM (doses to about 28.7 µM), without a hit: at the top dose activity change, negative = inhibition, hits mostly inhibitors. actives 6.9% (n = 320,000). AID 504834; further: potency means the concentration at half of the fitted maximal effect; on the % scale 0 is the no-effect control and ±100 the full control effect
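Plates of compound plus infected erythrocytes (2% hematocrit, 0.05% parasitemia final) incubate 96 hours, 37 C, 5% CO2. Detection reagent added; reduced luminescence from the parasites' luciferase reporter flags inhibition.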
HCV inh = inhibitors of hepatitis C virus infection. Huh7.5.1 HCVcc-Cre infection, luciferase reporter, 44 h. Potency, µM (highest dose often 41.8 µM), for inactives: at the top dose activity change, negative = inhibition, actives largely listed as inhibitors. actives 3.4% (n = 340,000). AID 651820; further: potency means the concentration at half of the fitted maximal effect; on the % scale 0 is the no-effect control and ±100 the full control effect
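Infectious HCVcc-Cre (~0.5 moi) was added to cells just after compound, with cells seeded 4 h earlier at 1,000 per well. Luciferase activity after 44 h culture reported infection; substrate was incubated 15 min at room temperature before reading.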
Shiga inhibitor = blocks Shiga toxin action in Vero cells. Vero cells, Shiga toxin protein synthesis inhibition reporter. AID 2315. inhibition, % at 38.7 µM. actives 9.2% (n = 290,000); in the data active means inhibition mostly above about 28%, no sharp cut-off; inactive means mostly below about 43%; further: 0% is about no effect
Starred values were filed as active, the others as inactive; ? = inconclusive; nt = no result shown; [ ] = remark or other dose. An excerpt weighted towards active compounds, which were near 21% of everything screened. Unless noted, the call rests on the fitted dose curve; in most records, active means well fitted inhibition curve with a large enough effect; inconclusive means small, poorly fitted or top-dose-only effect, or another doubt; inactive means no such curve, though single readings can be large or run the other way.

SMILES | Cycloheximide cs | Pf growth 48h | HCMV inh | Pf growth 96h | HCV inh | Shiga inhibitor
Cc1ccc(NC(=S)NN2CCOCC2)c(C)c1 | -2.1 | 19.5% | 22.5 | 14.7µM* | -3.1% | -27.7
O=C(CNc1cccc(Cl)c1)c1ccc(Br)cc1 | 12.1 | 8.8% | -1.9 | 0.0% | 3.3% | 8.1
CCN(CC)CCC(c1ccc(N(C)C)cc1)c1c(O)cc(OC)cc1OC (stereo not drawn) | -5.5 | 1.17µM* | 9.6 | 1.47µM* | 17.8% | -7.5
CC(=O)N1CCN(c2ccc(Oc3ccc([N+](=O)[O-])c(C(F)(F)F)c3)cc2)CC1 | -5.6 | ? | nt | ? | 11.2µM* | -12.4
COc1ccc(C2=NN(C3=NN=C(N)Cc4ncnn43)C(O)(C(F)(F)F)C2)cc1 (stereo not drawn) | 2.1 | 35.7% | -26.7 | -26.3% | 8.4% | -5.1
CC1=C(C(=O)OCc2ccccc2)C(c2ccccc2)NC(=O)N1CCCC(=O)O (stereo not drawn) | -1.4 | ? | 13.7 | ? | 7.8% | -4.5
CC1CCN(S(=O)(=O)c2ccc3ccccc3c2)CC1 | 6.8 | 8.6% | 3.6 | nt | 9.0% | 4.1
C=CCOC(=O)C1=C(C)OC(N)=C(C#N)C1c1ccc2c(c1)OCO2 (stereo not drawn) | 9.4 | -26.8% | 18.3 | 10.4µM* | 2.5% | -4.5
COc1ccc(Cc2nc3ccc(C(=O)N4CCCCC4CCO)cc3o2)cc1 (stereo not drawn) | 23.8 | -20.6% | -21.0 | 7.38µM* | 11.5% | 15.9
COc1cccc(C2C3=C(N=C4SCC(=O)N42)c2ccccc2CC3)c1OC (stereo not drawn) | -1.3 | 11.7µM* | -14.7 | 186.2% | ? | 21.4
CCN1C(=O)C(CC(=O)Nc2c(C)cccc2C)Nc2cc(S(=O)(=O)N(C)C)ccc21 (stereo not drawn) | 0.7 | ? | -28.1 | 45.5%[5.75 µM] | -8.7% | 7.5
C#CCn1c(=NC(=O)c2cccs2)sc2cccc(OCC)c21 | -2.3 | ? | -67.1* | ? | ? | 7.9
CCOC(=O)C1=CCN(S(=O)(=O)c2ccccc2C)C1c1ccc(Cl)c(Cl)c1 (stereo not drawn) | nt | nt | -75.6* | nt | nt | nt
COc1ccc(CC(=O)N/N=C/c2ccc(-c3cccc(C(=O)O)c3)o2)cc1OC | 71.1* | 47.9% | 0.0 | 150.4% | -0.9% | 194.8*
NC(=O)c1ccsc1NC(=O)CSc1nnc(Nc2ccccc2)s1 | 14.5 | ? | -63.1* | ? | ? | -1.4
Cc1nc(-c2ccc(NC(=O)C3CC3)cc2)cs1 | 22.7* | 94.7% | -4.4 | 90.5% | 2.0% | 80.6*
Cc1ccc(Cn2c(CO)cnc2SCC(=O)Nc2ccc(C)c(Cl)c2)cc1 | 9.1 | nt | -12.7 | nt | nt | 21.0
COc1ccc(CC(=O)N2N=C(c3ccncc3)CC2(O)C(F)(F)F)cc1 (stereo not drawn) | 0.4 | ? | ? | 0.0% | -10.6% | -9.8
Cc1ccc(CN2CCCn3nc(C(=O)NCCC(C)C)cc3C2=O)cc1 | nt | nt | 18.7 | nt | nt | nt
Cc1ccc(OCC(=O)N2N=C(C(F)(F)F)CC2(O)C(C)(C)C)cc1C (stereo not drawn) | -3.3 | nt | -90.8* | ? | -24.5% | -12.7
CCOc1cccc2cc(-c3csc(NC(=O)CCC(=O)N4CCC(C)CC4)n3)c(=O)oc12 | -1.1 | nt | -11.7 | 14.2% | 8.6% | 21.0
O=C(O)CCC(=O)N1CCc2cc(S(=O)(=O)N3CCN(c4ccc(F)cc4)CC3)ccc21 | -0.6 | nt | -11.1 | 14.7µM* | 16.0% | -18.8
Cn1cnc(S(=O)(=O)N2CCCC(C(=O)Nc3ccc(OC(F)(F)F)cc3)C2)c1 (stereo not drawn) | nt | nt | 56.2 | nt | nt | nt
CCCN(c1ccccc1CC)S(=O)(=O)c1ccc2c(c1)CC(C)N2C(=O)C1CC1 (stereo not drawn) | nt | nt | -92.9* | nt | nt | nt
CCN(CC)CC(=O)Nc1cccc(S(=O)(=O)N2CCCC2)c1 | -3.1 | 102.8% | -91.2* | -4.2% | ? | -4.3
SMILES | Cycloheximide cs | Pf growth 48h | HCMV inh | Pf growth 96h | HCV inh | Shiga inhibitor
COc1ccc(CCNC(=O)c2cnc3sc(N4CCC(C)CC4)nn3c2=O)cc1OC | nt | nt | 4.1 | nt | nt | nt
CCc1nn(CC(=O)NCc2ccccc2)c(=O)c2cccn12 | nt | nt | -1.4 | nt | nt | nt
Cc1ccc(C(=O)c2cc(C)sc2NC(=O)CN2CCN(C(=O)c3ccco3)CC2)cc1 | -4.5 | 1.31µM* | 5.3 | 7.4% | 12.6µM* | -12.1
COc1cccc(N2[C@@H](CC(=O)O)c3cc(C(F)(F)F)ccc3S2(=O)=O)c1 | nt | nt | 18.0 | nt | 8.2%[8.37 µM] | nt
COc1ccc(C2C=C(c3ccccc3)Nc3nc(NS(=O)(=O)c4ccccc4)nn32)cc1 (stereo not drawn) | nt | nt | -7.7 | nt | nt | nt
O=C(Nc1ccccc1)c1cc(S(=O)(=O)NCc2ccncc2)ccc1Cl | 1.2 | -5.7% | ? | 11.7µM* | ? | -3.0
CCOc1ccc(NC(=S)N2CCCC2)cc1 | 17.7 | 32.1% | -35.6 | ? | 5.8% | 19.9
NCCCC[C@H]1CN=C(N)N1CC1CCCCC1 | nt | nt | ? | nt | 14.8% | nt
CCN1C(=O)c2cccc3c(S(=O)(=O)NCc4ccco4)ccc1c23 | 23.1* | -26.2% | 127.7 | ? | -6.6% | 18.4*
S=C(NCc1cccnc1)Nc1ccc(Oc2ccc(Cl)cc2)cc1 | 6.6 | 6.4% | -61.3* | -27.4% | ? | -13.1
CCOc1ccccc1-c1nc(C(N)=O)c2[nH]c(=O)n(-c3ccc(F)cc3)c2n1 | 4.5 | nt | 66.6 | ? | 8.4% | -32.9
N#C/C(=C/c1ccc(O)c([N+](=O)[O-])c1)C(=O)Nc1ccccc1 | 26.5* | 41.2% | ? | -9.9% | 11.2% | 50.6*
O=C(C(c1ccccc1)c1ccccc1)N1CCCc2ccccc21 | 29.6* | ? | -10.8 | -109.6% | -17.0% | 119.4*
O=C(Nc1ccccn1)c1ccc(C(=O)Nc2ccccn2)cc1 | 1.0 | 12.2% | nt | -6.3% | -1.1% | 11.0
Cc1ccc(NC(=O)c2ccc3c(c2)NC(=O)c2ccccc2S3)cc1 | nt | nt | -71.3* | nt | nt | nt
O=C(COc1cccc(Br)c1)Nc1ccc(Cl)c(S(=O)(=O)N2CCOCC2)c1 | nt | nt | -29.0 | nt | ? | nt
NC(=S)N/N=C\c1ccc(-c2cccc(Cl)c2Cl)o1 | 23.7 | nt | 34.8 | ? | -6.1% | 28.6
CCC(=O)NC(c1ccc(C)cc1)c1ccc2cccnc2c1O (stereo not drawn) | 12.5 | 4.65µM* | -98.5* | 13.6% | ? | 2.5
O=C(C[n+]1cc(-c2ccccc2)n2c1CCCCC2)c1ccc(Cl)cc1 | 13.3 | 1.47µM* | 5.1 | 0.657µM* | -19.2% | 17.4
CCOc1cc(S(=O)(=O)NCc2ccccc2)c(OCC)cc1-n1cnnn1 | nt | nt | ? | nt | -16.8% | nt
CN1CCN(S(=O)(=O)c2ccc(N(C)Cc3ccc(OC(F)F)cc3)c([N+](=O)[O-])c2)CC1 | nt | -11.1% | ? | ? | 11.2µM* | nt
